# Targets with a hit are over-represented here; the source holds about 7,900 in all. About 0.6% of all pairs of compound and target were hits. Values without a mark were called inactive.
# Legend:
# Assay in all cases: log2 fold change, soluble protein after heating vs DMSO (PISA); higher = thermal stabilisation; K562 cells, 10 uM, 30 min; active = over 0.2 and 3.5 SD of the protein, either way, in both replicates (recomputed)
# erlotinib = compound: C#Cc1cccc(Nc2ncnc3cc(OCCOC)c(OCCOC)cc23)c1 [erlotinib]
# Method in brief: (§1)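 K562 cells at 2×10^6 cells/mL were exposed to 10 μM compound for 30 min, then aliquots were heated for 3 min across 48°C-58°C, pooled, and extracted in PBS containing 0.5% NP-40 at 4°C. The supernatant after 21,000xg for 90 min was taken as soluble protein and measured by TMTpro 16plex LC-MS/MS with channel sums equalised. Thermal stability is reported relative to control samples, with values from duplicates. Fold changes are given on a log2 scale.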
# [1] = compound: C/C(=N\NC(=O)C1=CC(=CC=C1)S(=O)(=O)N2CCOCC2)/C3=C(C=CC(=C3)Cl)O
# Method in brief: as §1
# [2] = compound: C1=CC(=C(C=C1Cl)C2=NC3=NC=CN=C3C(=N2)NC4=CC=NC=C4)F
# Method in brief: as §1
# [3] = compound: C1=CC(=CC=C1C2=NC3=C(N2)C=C(C=C3)C(=O)N)OC4=CC=C(C=C4)Cl
# Method in brief: as §1
# [4] = compound: C1=CC2=C(C=CC(=C2)/C=C\3/C(=O)NC(=NCC4=CC=CS4)S3)N=C1
# Method in brief: as §1
# [5] = compound: C1=CC2=NC=CN=C2C=C1/C=C/3\C(=O)NC(=O)S3
# Method in brief: as §1
# [6] = compound: C1=CC=C2C(=C1)C3=NNC4=CC=CC(=C43)C2=O
# Method in brief: as §1
# [7] = compound: C1CCN(C1)C(=O)NC2=CC=CC(=C2)NC3=NC=C(C(=N3)NCCC4=CN=CN4)Br
# Method in brief: as §1
# [8] = compound: C1CN(CCC1(CC2=CC=C(C=C2)Cl)N)C3=NC=NC4=C3C=CN4
# Method in brief: as §1
# [9] = compound: C1=CC=C(C=C1)C2=NC(=C(N2)C3=CC=NC=C3)C4=CC(=C(C=C4)Cl)O
# Method in brief: as §1
# UniProt A6NIH7, sequence (A6NIH7 whole entry, looked up): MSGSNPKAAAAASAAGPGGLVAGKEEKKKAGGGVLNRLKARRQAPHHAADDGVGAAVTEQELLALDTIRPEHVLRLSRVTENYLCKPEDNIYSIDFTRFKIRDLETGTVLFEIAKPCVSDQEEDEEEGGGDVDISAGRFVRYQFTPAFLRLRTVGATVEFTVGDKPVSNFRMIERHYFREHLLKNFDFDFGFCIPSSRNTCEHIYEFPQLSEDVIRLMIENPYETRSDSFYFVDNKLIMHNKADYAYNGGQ
# UniProt Q9BZH6, sequence (Q9BZH6 whole entry, looked up): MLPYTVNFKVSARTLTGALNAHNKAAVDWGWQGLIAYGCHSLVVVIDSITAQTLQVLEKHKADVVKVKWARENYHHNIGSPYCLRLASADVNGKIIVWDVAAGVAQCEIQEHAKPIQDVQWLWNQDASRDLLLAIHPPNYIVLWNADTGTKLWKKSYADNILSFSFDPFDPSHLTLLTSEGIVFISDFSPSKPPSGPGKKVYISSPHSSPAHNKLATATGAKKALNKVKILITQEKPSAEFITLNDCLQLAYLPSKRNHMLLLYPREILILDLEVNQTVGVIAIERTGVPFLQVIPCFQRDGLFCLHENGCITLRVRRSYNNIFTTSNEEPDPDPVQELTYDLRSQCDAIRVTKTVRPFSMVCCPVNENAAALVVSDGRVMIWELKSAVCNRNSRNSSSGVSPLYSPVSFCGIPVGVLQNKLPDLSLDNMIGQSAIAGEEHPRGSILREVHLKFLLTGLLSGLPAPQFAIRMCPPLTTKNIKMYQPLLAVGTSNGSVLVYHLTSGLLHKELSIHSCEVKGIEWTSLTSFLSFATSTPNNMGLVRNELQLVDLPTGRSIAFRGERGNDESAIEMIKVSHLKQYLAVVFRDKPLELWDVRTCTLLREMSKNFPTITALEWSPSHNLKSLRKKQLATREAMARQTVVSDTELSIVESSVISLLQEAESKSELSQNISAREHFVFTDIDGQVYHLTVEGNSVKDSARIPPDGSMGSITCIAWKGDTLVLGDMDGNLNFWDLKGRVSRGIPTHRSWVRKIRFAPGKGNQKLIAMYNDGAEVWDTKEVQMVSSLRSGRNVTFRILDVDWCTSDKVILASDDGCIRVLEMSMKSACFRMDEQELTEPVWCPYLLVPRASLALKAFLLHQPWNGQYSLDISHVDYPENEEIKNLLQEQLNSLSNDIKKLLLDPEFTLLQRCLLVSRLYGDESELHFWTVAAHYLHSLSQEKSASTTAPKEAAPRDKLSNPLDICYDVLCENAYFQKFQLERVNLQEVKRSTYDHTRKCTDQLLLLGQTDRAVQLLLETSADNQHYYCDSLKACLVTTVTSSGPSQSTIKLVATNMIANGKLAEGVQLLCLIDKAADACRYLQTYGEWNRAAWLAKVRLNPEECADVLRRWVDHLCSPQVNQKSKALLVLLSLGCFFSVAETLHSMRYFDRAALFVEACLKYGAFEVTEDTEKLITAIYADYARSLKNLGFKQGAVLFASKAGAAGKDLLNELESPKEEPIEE
# UniProt Q9UDW1, sequence (Q9UDW1 whole entry, looked up): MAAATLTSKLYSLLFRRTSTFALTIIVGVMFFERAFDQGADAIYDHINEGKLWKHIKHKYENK
# UniProt Q7Z3V4, sequence (Q7Z3V4 whole entry, looked up): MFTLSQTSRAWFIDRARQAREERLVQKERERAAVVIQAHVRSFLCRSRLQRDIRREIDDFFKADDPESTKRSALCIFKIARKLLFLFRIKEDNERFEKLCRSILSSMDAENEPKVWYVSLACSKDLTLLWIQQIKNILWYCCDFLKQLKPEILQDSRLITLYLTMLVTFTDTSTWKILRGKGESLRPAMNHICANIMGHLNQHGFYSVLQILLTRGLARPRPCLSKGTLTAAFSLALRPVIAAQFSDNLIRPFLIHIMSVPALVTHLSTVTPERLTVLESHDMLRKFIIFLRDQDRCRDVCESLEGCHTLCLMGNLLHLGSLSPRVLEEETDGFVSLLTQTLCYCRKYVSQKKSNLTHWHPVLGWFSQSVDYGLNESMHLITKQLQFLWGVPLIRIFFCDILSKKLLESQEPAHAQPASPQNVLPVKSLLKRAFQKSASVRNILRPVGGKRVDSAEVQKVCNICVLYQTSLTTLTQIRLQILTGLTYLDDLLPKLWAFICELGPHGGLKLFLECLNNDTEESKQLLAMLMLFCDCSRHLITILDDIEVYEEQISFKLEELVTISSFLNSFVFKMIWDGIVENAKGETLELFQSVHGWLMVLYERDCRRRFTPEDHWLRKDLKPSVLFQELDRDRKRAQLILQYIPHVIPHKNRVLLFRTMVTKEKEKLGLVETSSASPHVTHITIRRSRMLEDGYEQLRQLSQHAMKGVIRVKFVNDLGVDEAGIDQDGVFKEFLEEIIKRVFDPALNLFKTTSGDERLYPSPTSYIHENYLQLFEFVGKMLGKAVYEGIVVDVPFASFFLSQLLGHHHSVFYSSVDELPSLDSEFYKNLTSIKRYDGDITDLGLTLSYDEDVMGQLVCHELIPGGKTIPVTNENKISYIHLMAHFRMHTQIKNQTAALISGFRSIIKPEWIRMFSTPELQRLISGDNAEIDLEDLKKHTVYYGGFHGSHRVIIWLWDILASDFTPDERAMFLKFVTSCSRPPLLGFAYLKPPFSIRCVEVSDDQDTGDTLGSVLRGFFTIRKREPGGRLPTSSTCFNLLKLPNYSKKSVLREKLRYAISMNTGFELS
# UniProt Q9P253, sequence (Q9P253 whole entry, looked up): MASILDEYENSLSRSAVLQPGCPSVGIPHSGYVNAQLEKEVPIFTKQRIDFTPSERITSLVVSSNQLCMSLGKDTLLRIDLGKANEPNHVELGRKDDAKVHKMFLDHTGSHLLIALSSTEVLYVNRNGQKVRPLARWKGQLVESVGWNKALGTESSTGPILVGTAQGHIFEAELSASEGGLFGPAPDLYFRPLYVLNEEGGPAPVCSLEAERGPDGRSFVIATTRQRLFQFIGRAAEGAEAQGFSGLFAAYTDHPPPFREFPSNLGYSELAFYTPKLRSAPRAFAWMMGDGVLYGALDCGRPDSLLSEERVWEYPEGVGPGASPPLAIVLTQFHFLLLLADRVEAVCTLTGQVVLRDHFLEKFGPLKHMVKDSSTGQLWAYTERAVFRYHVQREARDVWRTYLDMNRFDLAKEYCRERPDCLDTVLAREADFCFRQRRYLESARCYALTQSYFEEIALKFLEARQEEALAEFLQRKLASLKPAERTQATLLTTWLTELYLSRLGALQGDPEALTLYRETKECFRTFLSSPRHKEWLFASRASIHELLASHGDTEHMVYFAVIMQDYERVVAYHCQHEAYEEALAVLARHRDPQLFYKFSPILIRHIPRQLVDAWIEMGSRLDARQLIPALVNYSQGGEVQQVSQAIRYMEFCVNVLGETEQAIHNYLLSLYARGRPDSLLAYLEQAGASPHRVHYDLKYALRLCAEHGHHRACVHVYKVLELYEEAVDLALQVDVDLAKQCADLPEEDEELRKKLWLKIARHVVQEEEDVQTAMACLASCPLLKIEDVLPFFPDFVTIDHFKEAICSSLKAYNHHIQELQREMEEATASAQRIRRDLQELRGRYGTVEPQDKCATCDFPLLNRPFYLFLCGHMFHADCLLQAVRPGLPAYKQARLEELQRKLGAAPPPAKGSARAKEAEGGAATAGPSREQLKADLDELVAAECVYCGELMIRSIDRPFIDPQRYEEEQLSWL
# UniProt Q9H267, sequence (Q9H267 whole entry, looked up): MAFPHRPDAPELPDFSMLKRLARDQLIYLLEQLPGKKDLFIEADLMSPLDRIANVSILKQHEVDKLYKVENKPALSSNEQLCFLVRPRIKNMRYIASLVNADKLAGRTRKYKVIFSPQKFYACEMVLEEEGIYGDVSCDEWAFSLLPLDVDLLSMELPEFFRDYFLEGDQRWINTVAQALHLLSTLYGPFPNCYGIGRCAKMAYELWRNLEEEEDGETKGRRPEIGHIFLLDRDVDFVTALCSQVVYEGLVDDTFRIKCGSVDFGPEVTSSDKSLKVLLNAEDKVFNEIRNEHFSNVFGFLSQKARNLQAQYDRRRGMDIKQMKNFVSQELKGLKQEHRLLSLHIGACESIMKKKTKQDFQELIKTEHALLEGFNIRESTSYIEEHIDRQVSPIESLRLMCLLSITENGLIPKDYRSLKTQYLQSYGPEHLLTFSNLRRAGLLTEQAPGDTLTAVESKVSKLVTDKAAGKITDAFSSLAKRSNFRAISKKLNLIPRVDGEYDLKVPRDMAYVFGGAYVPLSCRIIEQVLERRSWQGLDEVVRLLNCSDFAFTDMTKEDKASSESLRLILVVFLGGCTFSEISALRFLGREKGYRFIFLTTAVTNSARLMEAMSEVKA
# UniProt Q9HCN3, sequence (Q9HCN3 whole entry, looked up): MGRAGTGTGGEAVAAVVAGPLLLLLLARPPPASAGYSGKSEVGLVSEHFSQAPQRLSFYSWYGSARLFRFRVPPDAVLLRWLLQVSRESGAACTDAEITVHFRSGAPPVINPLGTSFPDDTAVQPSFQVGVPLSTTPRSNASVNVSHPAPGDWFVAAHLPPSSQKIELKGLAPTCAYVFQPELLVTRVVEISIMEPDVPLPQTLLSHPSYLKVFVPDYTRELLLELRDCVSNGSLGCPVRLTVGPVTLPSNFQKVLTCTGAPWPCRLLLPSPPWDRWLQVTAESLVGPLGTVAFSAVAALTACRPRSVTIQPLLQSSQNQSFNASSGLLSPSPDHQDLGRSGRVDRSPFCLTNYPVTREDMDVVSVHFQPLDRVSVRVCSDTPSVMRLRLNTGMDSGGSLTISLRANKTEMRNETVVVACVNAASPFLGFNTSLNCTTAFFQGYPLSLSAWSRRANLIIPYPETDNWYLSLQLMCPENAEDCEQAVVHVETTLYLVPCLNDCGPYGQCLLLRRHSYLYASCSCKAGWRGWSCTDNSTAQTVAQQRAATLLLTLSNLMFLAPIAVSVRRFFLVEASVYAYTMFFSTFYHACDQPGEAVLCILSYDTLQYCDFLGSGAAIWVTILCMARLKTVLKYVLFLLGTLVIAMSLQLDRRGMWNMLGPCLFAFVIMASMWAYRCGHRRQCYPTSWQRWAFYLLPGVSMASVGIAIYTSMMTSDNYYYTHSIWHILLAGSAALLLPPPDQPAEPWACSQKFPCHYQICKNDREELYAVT
# UniProt P61960, sequence (P61960 whole entry, looked up): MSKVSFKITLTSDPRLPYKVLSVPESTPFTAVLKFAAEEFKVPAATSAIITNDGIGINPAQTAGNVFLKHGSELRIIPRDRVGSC
Target,log2 fold change (erlotinib),log2 fold change [1],log2 fold change [2],log2 fold change [3],log2 fold change [4],log2 fold change [5],log2 fold change [6],log2 fold change [7],log2 fold change [8],log2 fold change [9]
TMEM219 (UniProt Q86XT9),-0.029,0.035,0.059,0.073,0.001,0.015,0.006,0.042,0.016,–
WDR11 (UniProt Q9BZH6),0.103,-0.081,0.145,-0.004,0.115,0.067,0.005,0.091,0.023,-0.168
TYW1 (UniProt Q9NV66),-0.045,0.012,0.055,0.057,0.003,0.009,0.057,-0.041,0.022,0.042
TMEM104 (UniProt Q8NE00),0.08,-0.026,0.037,0.026,0.039,–,-0.015,–,–,0.013
TRAPPC3 (UniProt O43617),-0.032,0.102,0.025,-0.001,0.021,0.069,-0.018,0.008,-0.077,-0.047
VPS33B (UniProt Q9H267),0.108,0.093,-0.039,-0.07,0.073,0.053,0.044,-0.076,-0.102,0.019
TMEM192 (UniProt Q8IY95),0.044,-0.017,0.011,-0.008,-0.011,0.067,-0.017,0.039,0.038,0.011
TTI2 (UniProt Q6NXR4),0,0.053,0.003,-0.035,0.029,-0.036,0.046,0.008,-0.028,-0.095
VPS16 (UniProt Q9H269),0.104,0.128,-0.004,-0.034,0.093,0.087,-0.018,-0.007,-0.128,-0.031
UBE2J2 isoform 3 (UniProt Q8N2K1),-0.096,0.154,0.026,0.07,-0.057,0.126,-0.039,-0.145,-0.015,–
TMEM161A (UniProt Q9NX61),0.017,0.088,-0.019,-0.018,0.021,0.001,-0.006,-0.067,0.054,0.029
TMEM106B (UniProt Q9NUM4),0.007,0.028,-0.047,0.031,0.051,-0.002,0.003,-0.064,0.15,–
XRCC1 (UniProt P18887),0.036,-0.392,0.04,0.046,0.304,–,0.042,0.043,0.117,-0.035
WRB (UniProt O00258),-0.02,0.012,0.032,0.019,-0.003,0.069,-0.042,0.027,-0.011,0.019
VTA1 (UniProt Q9NP79),-0.05,0.124,0.07,0.018,-0.007,0.025,0.029,0.01,-0.024,-0.02
TRAM1 (UniProt Q15629),0.059,0.016,-0.028,-0.088,0.015,0.065,-0.151,0.105,0,0.144
TRIM4 (UniProt Q9C037),0.004,0.031,0.035,-0.199,0.002,-0.01,0.135,-0.111,-0.073,-0.029
UQCR10 (UniProt Q9UDW1),-0.026,0.056,0.069,-0.023,0.034,0.014,-0.003,0.006,0,0.046
TMEM177 (UniProt Q53S58),0.058,0.044,0.03,-0.025,0.062,-0.015,0.01,0.028,0.132,-0.034
USP7 (UniProt Q93009),0.089,0.139,0.046,0,0.159,0.004,0.085,-0.04,-0.003,0.068
TRIM28 (UniProt Q13263),0.001,0.077,0.041,-0.023,-0.021,0.018,0.004,-0.013,-0.026,-0.023

Target,log2 fold change (erlotinib),log2 fold change [1],log2 fold change [2],log2 fold change [3],log2 fold change [4],log2 fold change [5],log2 fold change [6],log2 fold change [7],log2 fold change [8],log2 fold change [9]
VDAC1 (UniProt P21796),-0.006,0,0.039,-0.003,-0.023,0.006,0.005,0.006,0.067,-0.004
UFM1 isoform 2 (UniProt P61960),-0.132,0.108,0.06,0.14,0.07,0.032,-0.003,0.08,0.004,–
VPS18 (UniProt Q9P253),0.026,0.065,0.019,0.023,0.04,0.04,-0.012,-0.006,-0.024,-0.086
TOP2A isoform 4 (UniProt P11388),0.008,-0.124,-0.429,0.094,-0.061,0.23,0.053,0.073,-0.219,0.077
TOM1 (UniProt O60784),0.082,–,0.193,-0.037,–,0.186,–,0.022,-0.097,–
TMEM8A (UniProt Q9HCN3),0.046,–,–,-0.001,–,0.02,–,-0.014,0.011,0.124
TRIM23 (UniProt P36406),0.006,–,–,0.075,–,-0.096,–,-0.202,0.161,0.061
WARS1 (UniProt G3V5U1),–,–,-0.233,–,–,0.187,–,–,–,–
TVP23C (UniProt Q96ET8),-0.025,0.053,–,-0.021,0.062,–,-0.098,0.066,-0.031,–
UBE3B (UniProt Q7Z3V4),–,0.018,0.08,–,0.121,0.135,-0.043,0.395,0.16,0.064
WARS1 (UniProt G3V227),–,-0.08,0.018,–,-0.159,0.093,-0.178,0.098,-0.089,–
TSPAN13 (UniProt O95857),0.017,–,-0.058,0.061,–,0.075,–,0.065,0.143,-0.02
WDR4 isoform 3 (UniProt P57081),–,–,-0.144,–,–,0.045,–,–,–,–
WDR75 (UniProt Q8IWA0),–,-0.256,-0.592,–,0.306,0.091,0.042,-0.193,0.021,-0.063
UBIAD1 (UniProt Q9Y5Z9),0.101,-0.052,–,0.04,0.194,-0.036,0.297 (active),0,0.094,0.259
U2AF1L5 (UniProt P0DN76),1.29 (active),0.031,–,0.022,-0.159,0.096,-0.005,0.153,-0.207,–
WARS1 (UniProt G3V3P2),–,–,–,–,–,0.155,–,–,–,–
ULBP1 (UniProt Q9BZM6),-0.017,0.011,0.231,0.044,0.021,–,0.037,-0.073,0.078,-0.083
VKORC1 (UniProt Q9BQB6),0.048,-0.048,–,-0.019,0.175,0.113,0.151,-0.049,0.005,0.044
TRIQK (UniProt Q629K1),–,–,-0.023,–,–,0.046,–,-0.003,0.097,-0.077
UTP20 (UniProt O75691),-0.082,–,0.053,-0.321,–,–,–,0.061,0.04,–

Target,log2 fold change (erlotinib),log2 fold change [1],log2 fold change [2],log2 fold change [3],log2 fold change [4],log2 fold change [5],log2 fold change [6],log2 fold change [7],log2 fold change [8],log2 fold change [9]
WARS1 (UniProt G3V277),0.183,-0.032,–,-0.076,0.25,0.036,-0.014,0.141,-0.008,–
XAB2 (UniProt Q9HCS7),–,–,-0.223,–,–,–,–,–,–,0.075
TMEM184C (UniProt Q9NVA4),–,0.04,-0.055,–,-0.05,-0.027,-0.009,-0.092,-0.059,-0.047
UNC119B (UniProt A6NIH7),0,0.124,–,0.316,0.031,0.001,0.005,-0.012,0.454 (active),0.472 (active)
TUBA4A (UniProt C9JJQ8),–,–,–,–,–,0.004,–,0.142,-0.036,–
"WDR46, A0A0G2JJL1",-0.273,–,-0.741,-0.011,–,0.027,–,0.279,0.114,–
TUT4 (UniProt Q5TAX3),0.077,–,-0.231,0.005,–,-0.011,–,-0.015,-0.129,0.08
WARS1 (UniProt G3V339),–,–,-0.023,–,–,–,–,–,–,–
UBXN10 (UniProt Q96LJ8),-0.036,–,0.004,0.048,–,-0.068,–,-0.101,0.128,-0.077
UBXN8 (UniProt O00124),–,0.056,0.147,–,0.141,-0.41,-0.036,0.167,-0.019,-0.149
TOM1L2 (UniProt Q6ZVM7),-0.048,0.06,0.043,0.013,0.025,–,-0.026,–,–,–
USP48 (UniProt Q86UV5),0.228,–,–,-0.112,–,0.007,–,–,–,–
TRIM44 (UniProt Q96DX7),0.022,0.1,–,0.025,0.028,0.087,-0.037,-0.023,-0.014,-0.061
TXNL4B (UniProt Q9NX01),0.018,0.007,–,-0.001,0.088,0.221,0.041,-0.005,-0.016,0.008
TRIM5 (UniProt Q9C035),-0.061,0.075,0.111,0.162,0.012,–,0.019,-0.077,-0.01,-0.182
UBAP2L (UniProt F8W726),0.019,–,–,0.004,–,-0.019,–,0,0.124,–
TRPT1 isoform 4 (UniProt Q86TN4),0.021,0.065,–,-0.08,0.021,–,-0.062,–,–,0.043
TXNRD1 isoform 7 (UniProt Q16881),0.107,–,0.1,-0.193,–,0.199,–,–,–,–
UBE2D1 (UniProt P51668),0.098,0.071,–,0.068,0.057,0.023,-0.096,0.022,-0.162,0.01
TTC26,–,–,–,–,–,0.001,–,0.09,-0.062,-0.005

# Reference: the supplement of paper PMC10849652
